Test [1] has as its system Molm13. Put plainly: cell viability relative to DMSO control (bortezomib = 0%); higher = less growth inhibition. The note with it: 10 nM; 72 h. A digest of the protocol: (§1)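 In duplicate runs, a library of 679 approved and investigational compounds in 384-well plates received acute myeloid leukemia cells at 1000 cells per well in 50 µL, with each compound at a single 10 nM dose for 72 h. CellTiter-Glo luminescence, read on an EnVision reader, served as the viability measure. Each plate was normalized by linear regression between DMSO-treated cells (100%) and positive-control-treated cells (0%).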

The test system of test [2] is Mv4-11. The test is described as above. Particulars: 10 nM; 72 h. An outline of the steps:
as §1

Several values for one entry are separate records, joined by “and”; a condition that tells them apart may be missing. Identical values can stand only once. Counter-ions that a name gives are not always drawn. ± gives the standard deviation of the averaged measurements.

Usually cell viability stands for a read-out of living cells in per cent, often relative to untreated cells.

Consider `OCCn1cc(-c2cnc3nnn(Cc4ccc5ncccc5c4)c3n2)cn1`, for which the cell viability was 120 ± 24% in test [1] and 112 ± 8.7% in test [2].

As to `O=C1NC(=O)/C(=C/c2ccc3nccc(-c4ccncc4)c3c2)S1`, the cell viability in test [1] is 106% and 113%; in test [2], 103% and 115%.

Regarding `O=c1ccc2ccc(O)c(O)c2o1` [Daphnetin], the cell viability was determined as 100 ± 4.2% in test [1] and 109 ± 12% in test [2].

In the case of `Oc1cccc(-c2nc(N3CCOCC3)c3sccc3n2)c1` [PI3-Kinase ? Inhibitor 2], the cell viability was 108.6 ± 0.5% in test [1] and 120 ± 22% in test [2].

On to `CN(C)C(=O)c1ccc(S(=O)(=O)c2ccc(NC(=O)[C@@](C)(O)C(F)(F)F)c(Cl)c2)cc1`, for which the cell viability came out at 97 ± 12% in test [1] and 109 ± 7% in test [2].

On to `COc1cc2ncnc(Nc3cccc(O)c3)c2cc1OC`, for which the cell viability in test [1] turned out to be 109 ± 6.3%; in test [2], 109 ± 8.6%.

With `CS(=O)(=O)CCNCc1ccc(-c2ccc3ncnc(Nc4ccc(OCc5cccc(F)c5)c(Cl)c4)c3c2)o1` [Lapatinib], the values for the cell viability in test [1] and in test [2] were 96.5 ± 5.9% and 103.5 ± 0.39%, respectively.

Consider `COc1cc(/C=C(\C#N)C(N)=O)cc(CSc2nc3ccccc3s2)c1O`, for which the cell viability in test [1] is 112 ± 4.3%; in test [2], 93.1 ± 5.8%.

Take `Cc1c(CN2CCN(C(=O)[C@H](C)O)CC2)sc2c(N3CCOCC3)nc(-c3cnc(N)nc3)nc12` [Apitolisib (GDC-0980, RG7422)]: the cell viability was 108 ± 2.2% in test [1] and 104 ± 14% in test [2].

On to `CC1(C)CNc2cc(NC(=O)c3cccnc3NCc3ccncc3)ccc21` [Motesanib (AMG-706)], for which the results for the cell viability in test [1] and in test [2] were 106 ± 20% and 107 ± 5.2%, respectively.

Turning to `CC(CCc1ccccn1)(CCc1ccccn1)C(=O)c1ccccc1`, the cell viability in test [1] turned out to be 112 ± 14%; in test [2] it was 109 ± 12%.

`COc1ccc(-c2cnc3c(-c4cccc5ncccc45)cnn3c2)cc1`: the cell viability in test [1] is 103 ± 12%; in test [2], 103 ± 1.6%.

For the compound `N#Cc1ccc(COc2ccc(-c3cccc4nc(NC(=O)C5CC5)nn34)cc2)cn1` [GLPG0634 analogue], the values for the cell viability in test [1] and in test [2] were 107 ± 8.4% and 119 ± 3.4%, respectively.

Regarding `O=C(NCc1ccccc1)c1csc(Nc2ccncn2)n1` [Thiazovivin], the cell viability in test [1] is 115 ± 7.6%; in test [2], 113 ± 3.7%.

Regarding `Oc1ccc(Nc2nc(-c3ccc(Cl)cc3)cs2)cc1` [Sphingosine Kinase Inhibitor 2], the cell viability is 101 ± 17% in test [1] and 108 ± 7.4% in test [2].

Regarding `COc1ccc([C@@H]2OC[C@H]3[C@@H]2CO[C@@H]3c2ccc(O[C@@H]3O[C@H](CO)[C@@H](O)[C@H](O)[C@H]3O)c(OC)c2)cc1OC` [Forsythin], the cell viability in test [1] was 123 ± 20%; in test [2] it was 102 ± 6.1%.

Turning to `COc1cc2ncnc(Nc3cccc(Cl)c3)c2cc1OC`, the cell viability in test [1] is 98.7 ± 14%; in test [2], 108 ± 7.1%.

As for `C[C@@H]1COCCN1c1cc(C2([S@](C)(=N)=O)CC2)nc(-c2cc[nH]c3nccc2-3)n1`, the figures for the cell viability in test [1] and in test [2] were 114 ± 7.9% and 115 ± 3.4%, respectively.

With `O=C(Nc1nc2cccc(-c3ccc(CN4CCS(=O)(=O)CC4)cc3)n2n1)C1CC1` [Filgotinib (GLPG0634)], the cell viability was found to be 86.4 ± 6% in test [1] and 107.7 ± 0.87% in test [2].

As for `CC[C@H](Nc1ncnc2[nH]cnc12)c1nc2cccc(F)c2c(=O)n1-c1ccccc1` [CAL-101 (Idelalisib, GS-1101)], the cell viability in test [1] stood at 93.7 ± 22%; in test [2] it was 105 ± 6.2%.

For `N#CC(=Cc1ccc2[nH]ccc2c1)C(N)=C(C#N)C#N`, the cell viability amounted to 104 ± 20% in test [1] and 103.5 ± 0.36% in test [2].

As to `O=C(Nc1cccc(Cl)c1)Nc1ncc(CCNc2ncnc3ccsc23)s1` [SNS-314 Mesylate], the results for the cell viability in test [1] and in test [2] were 64.7 ± 13% and 84.75 ± 0.26%, respectively.

Consider `CN(C)C/C=C/C(=O)Nc1cc2c(Nc3ccc(F)c(Cl)c3)ncnc2cc1O[C@H]1CCOC1` [Afatinib (BIBW2992)], for which the values for the cell viability in test [1] and in test [2] were 87.5 ± 7.3% and 97.7 ± 6.9%, respectively.

Regarding `CCCS(=O)(=O)Nc1ccc(F)c(C(=O)c2c[nH]c3ncc(-c4ccc(Cl)cc4)cc23)c1F` [Vemurafenib (PLX4032, RG7204)], the cell viability in test [1] came out at 101 ± 7%; in test [2] it was 105 ± 1.1%.

Turning to `NC[C@@](O)(c1ccc(Cl)cc1)c1ccc(-c2cn[nH]c2)cc1`, the results for the cell viability in test [1] and in test [2] were 108 ± 8.3% and 123 ± 20%, respectively.

As for `N#C/C(=C(/N)Sc1ccc(N)cc1)c1ccccc1C(F)(F)F`, the values for the cell viability in test [1] and in test [2] were 108 ± 28% and 110 ± 8.3%, respectively.

For the compound `O=C(NCc1cccc(O)c1)c1cc2cc(F)ccc2[nH]1`, the figures for the cell viability in test [1] and in test [2] were 113 ± 3.2% and 114 ± 1.2%, respectively.

On to `Nc1ncnc2c1ncn2[C@@H]1O[C@H](COP(=O)(O)O)[C@@H](O)[C@H]1O` [Adenosine 5'-monophosphate], for which the cell viability in test [1] is 96 ± 7.5%; in test [2] it was 113 ± 2.5%.

As for `COc1ccc(C(=C2C(=O)Nc3ccccc32)c2ccc(OC)cc2)cc1`, the cell viability in test [1] was determined as 95.1 ± 2.4%; in test [2], 103 ± 5%.

Turning to `CC1(C)CC(=O)C2=C(C1)NC(=S)NC2c1cccc(O)c1` (stereo not given) [Dimethylenastron], the cell viability in test [1] was determined as 91 ± 2.6%; in test [2] it was 109 ± 4.5%.

`CN(N=O)C(=O)N[C@@H](C=O)[C@@H](O)[C@H](O)[C@H](O)CO` [Streptozocin]: the cell viability in test [1] is 89.4 ± 24%; in test [2], 108 ± 4.5%.

`CO[C@@H](C(=O)N1Cc2[nH]nc(NC(=O)c3ccc(N4CCN(C)CC4)cc3)c2C1)c1ccccc1`: the cell viability in test [1] is 95.2 ± 34%; in test [2], 100 ± 3.8%.

Turning to `CCN(CC)CCNC(=O)c1c(C)[nH]c(/C=C2\C(=O)Nc3ccc(F)cc32)c1C` [Sunitinib Malate], the cell viability in test [1] was 83.1 ± 1.1%; in test [2], 97.8 ± 4.2%.

Take `CN1CC(O)C2=C/C(=N/NC(N)=O)C(=O)C=C21` (stereo not given) [Carbazochrome]: the cell viability is 93.7 ± 20% in test [1] and 107 ± 9.7% in test [2].

As for `CCCCNc1ncc(C(=O)NCc2ccc(-n3ccnc3)cc2)c(NC2CCC(O)CC2)n1` (stereo not given), the cell viability came to 103 ± 5.1% in test [1] and 115.2 ± 0.28% in test [2].

The values are drawn from the supplement of paper PMC8699584.
